# M1 antagonist: antagonists of rat M1 muscarinic receptor. Muscarinic acetylcholine receptor M1 (Rattus norvegicus), P08482. CHO-M1 cells, Fluo-4 calcium, ACh EC80 antagonist mode; active compounds read low. B-score at 10 µM. 64,000 tested, 3.4% active. AID 628, 2007;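 active means calcium fluorescence response, raw or row-and-column corrected B-score, differing from the plate sample mean either way at a set confidence level, mostly lower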
# M1 agonist: M1 muscarinic receptor agonists, primary screen, CHO-M1 cells, Fluo-4 calcium, agonist mode; Muscarinic acetylcholine receptor M1; B-score at 10 µM; Fluo-4 calcium fluorescence; active compounds read high; 64,000 tested, 3% active;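 active means fluorescence rise, raw or as B-score row- and column-corrected plate score, outside the 99.7% band of its plate's samples, either direction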
# Cav3 T inh: Cav3.2 calcium influx blockers – cell-based, Fluo-4 calcium fluorescence, FDSS, MLSMR library, primary screen. Voltage-dependent T-type calcium channel subunit alpha-1H (Homo sapiens), O95180. Cav3.2-expressing cells; active compounds read low. B-score at 10 µM. 100,000 tested, 4% active. AID 449739, 2010;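 active means single-dose well whose peak fluorescence ratio is a statistical outlier from its plate by either plate-standardised score or position-corrected B-score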
# Pyk2 oligo antag: antagonists of Pyk2 self-association, primary screen, Q293 cells, FERM NanoBiT luminescence, HTS; Protein-tyrosine kinase 2-beta (Homo sapiens), Q14289; active compounds read low; z-score (the deposit names both 25 µM and 10 µM); 99,000 tested, 0.83% active; AID 1347419, 2020;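 active means Z-score of -3 or lower, scaled per plate to the spread of control and sample wells; inactive means z-score above -3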;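 further: negative z-score means lost luminescence so less FERM oligomerization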
# Hits are given with their value; . = inactive; / = no result given. Compounds with a hit are over-represented: about 7.1% of the library has one in this group of screens.
SMILES,M1 antagonist,M1 agonist,Cav3 T inh,Pyk2 oligo antag
CC1CCCN(Cc2nc3c(c(=O)n(C)c(=O)n3C)n2CCc2ccccc2)C1 (centres undefined),.,2.3,.,.
O=C(CSc1nnc(Cc2ccccc2)n1C1CCCCC1)N1CCOCC1,1.12,.,.,.
CC1=C(C(=O)OCc2ccc3c(c2)OCO3)C(c2ccccc2)NC(=O)N1 (centres undefined),.,.,.,-3.4
Cc1cc(O)c(-c2n[nH]c3c2C(c2cccc(O)c2)N(Cc2cccnc2)C3=O)cc1Cl (centres undefined),/,/,.,-3.9
C=CCOC(=O)C1=C[C@@H](c2ccc(C(F)(F)F)cc2)[C@H](CCCO)[C@@H](OCC)O1,/,/,.,/
C=C(C)COc1ccc(-c2[nH]ncc2Oc2ccccc2OC)c(O)c1,.,.,.,-3.62
c1ccc(CSc2nnnn2-c2cccc3ccccc23)nc1,.,.,.,.
CCOC(=O)C(CC)Sc1nnc(COc2ccc(C)cc2)n1-c1ccccc1 (centres undefined),/,/,-7.35,.
O=C(CSc1nc2ccccc2s1)NCCOc1ccc(Cl)cc1,/,/,-6.19,.
Oc1[nH]c2ccccc2c1/C=N/c1nccs1,.,.,/,.
COc1c(Cl)cc(C(=O)O)cc1Cl,/,/,.,/
c1ccc(OCCSc2nc3ccccc3[nH]2)cc1,/,/,-3.6,.
CCOC(=O)NCC(C#CCN(CC)CC)N(CC)CC (centres undefined),.,.,/,.
Nc1nn(S(=O)(=O)c2cccc3nsnc23)cc1-c1ccc(Br)cc1,.,.,-5.92,.
COc1ccc(CNc2oc(Cc3cccc4ccccc34)nc2C#N)cc1,.,.,-7,.
COCCCn1c(=N)c(C(=O)NCc2ccc3c(c2)OCO3)cc2c(=O)n3ccccc3nc21,.,.,.,.
CC1(C)N=C(SCC(=O)Nc2ccc(Cl)cc2)C(c2ccccc2)=N1,/,/,-5.2,.
Cc1ccc2nc(SCCCCOc3ccccc3)[nH]c2c1,/,/,-6.2,.
CCC(C)n1c(=O)c(C(=O)Nc2ccccc2S(N)(=O)=O)c(O)c2ccccc21 (centres undefined),.,.,-3.4,.
COC(=O)/C(C(C)=O)=C(/C=C/C=C/N(C)C)N(C)C,/,/,.,.
CCCCCCCC(=O)NNC(=O)CC(=O)Nc1ccccc1C(=O)O,/,/,/,.
CC1S/C(=C(\C#N)C(=O)NCc2ccco2)N(c2ccc(F)cc2)C1=O (centres undefined),.,.,.,.
CC(C)(Oc1ccc(Cl)cc1)C(=O)OCC(=O)Nc1ncc(Cl)cc1Cl,/,/,-6.89,.
c1ccc(-n2cnc3cc(NCc4ccccn4)ccc32)cc1,.,.,.,-3.42
CCCC(=O)C1=C(O)C(C(=O)OC)C(C)(C)CC1=Nc1ccc(N)cc1 (centres undefined),/,/,.,.
SMILES,M1 antagonist,M1 agonist,Cav3 T inh,Pyk2 oligo antag
COc1ccc([C@@]2(O)c3c(ccc(CC=C(C)C)c3O)NC(=O)[C@@H]2OC)cc1,/,/,.,/
CCc1nc(C)c(-c2ccccc2)c(=O)[nH]1,.,.,.,.
COc1ccc(OC)c(/C(O)=C/C(=O)C(=O)Nc2cc(C)ccc2OC)c1,/,/,-5.6,.
CCC(=O)N(Cc1ccco1)c1nc(-c2ccc(OC)cc2)cs1,/,/,.,.
COc1cccc(CNc2ccc(N3CCCCC3)cc2)c1OC,.,.,/,.
CCOC(=O)c1sc(NC(=O)c2cc(-c3ccccc3C)nc3ccccc23)c(C#N)c1C,/,/,-6.8,-3.7
COc1ccc(CCN2C(=O)c3[nH]nc(-c4ccccc4O)c3C2c2ccccc2)cc1OC (centres undefined),.,.,.,-3.1
CC(C)Cn1c(C(C)C)nc([N+](=O)[O-])c1Sc1ccc(Cl)cn1,/,/,-5.81,.
CC(C)(C)NS(=O)(=O)c1ccc(CCC(=O)Nc2cc(Cl)ccc2Oc2ccccc2)cc1,/,/,-5.31,.
CC1CC(C)CN(C(=O)Cn2c(SCC(=O)N3CCc4ccccc4C3)nc3ccccc32)C1 (centres undefined),/,/,-8.41,.
CCCC1=C(C(=O)OCC)C(c2c(C)nn(-c3ccccc3)c2Cl)C(C#N)=C(N)O1 (centres undefined),/,/,-5.03,.
N#CCCn1nc(-c2ccccc2)cc1Nc1ccccc1NC(=O)c1cccs1,.,.,.,.
O=C(Cc1ccccc1)Nc1ccccc1CO,.,.,.,.
O=C(CN1CCc2ccccc2C1)Nc1ccccc1N1CCCCCC1,.,.,-3.3,.
O=C1C2=C(SCCS2)C(=O)N1CCCO,.,7.9,/,.
COc1ccc(C2C=C(c3ccc(Br)s3)Nc3ncnn32)cc1OC (centres undefined),.,120,-8.74,/
Cc1ccc(-n2c(CNc3ccc(F)cc3)nnc2SCC(=O)NCc2ccco2)cc1,.,.,-5.2,.
O=C(CCc1nc(-c2cccs2)no1)NCc1ccc(F)cc1Cl,/,/,-4.5,/
Cc1[nH]c2ccccc2c1C(=O)Cn1c(=O)oc2ccccc21,/,/,.,.
CCCOc1cc(N(CC)CC)ccc1/C=C(/C#N)c1nc2ccc(C)cc2[nH]1,/,/,-5,.
O=C1CC(N2CCN(C3CC(=O)N(CCc4ccccc4)C3=O)CC2)C(=O)N1CCc1ccccc1 (centres undefined),.,.,.,.
Cc1ccc(NC(=O)CSCC(=O)N2c3ccccc3CCc3ccccc32)cc1,/,/,-4.9,.
Cc1nn(-c2c(Cl)cc(Cl)cc2Cl)c(=O)c2ccccc12,/,/,-5,.
Cc1ccc(CNC(=O)CCc2nc(-c3cccs3)no2)cc1,/,/,-5.1,/
NS(=O)(=O)c1ccc(NC(=O)c2ccccc2C(=O)N2CCCCC2)cc1,.,.,.,.
SMILES,M1 antagonist,M1 agonist,Cav3 T inh,Pyk2 oligo antag
Cc1cc(N2CCN(c3ccccc3)CC2)n2cc(-c3ccccc3)nc2n1,/,/,.,.
O=C(Nc1ccccc1)C1=C[C@@H](c2ccc(C(F)(F)F)cc2)C[C@@H](OCCCCO)O1,/,/,.,/
COc1ccc(C(=O)Nc2ccccc2C(=O)N/N=C/c2cccc3ccccc23)cc1,/,/,.,.
CCOC(=O)c1ccc(NC(=O)CN2CCc3ccccc3C2)cc1,.,.,-5.2,.
O=C(CCN1CCOCC1)c1ccc2c(c1)OCCO2,/,/,.,.
NC(N)=NS(=O)(=O)c1ccc(NC(=S)NC(=O)c2sc3ccccc3c2Cl)cc1,/,/,/,.
FC(F)(F)c1cccc(-c2nnc(-c3ccccc3)c(N3CCOCC3)n2)c1,/,/,.,-3.9
COCCNC(=O)c1ccccc1NC(=O)c1ccc(Cl)c(S(=O)(=O)Nc2ccc(C)cc2C)c1,/,/,.,-3.2
Cc1ccc(/C=C2/Sc3ccccc3N(CC(=O)NCCCOC(C)C)C2=O)cc1,/,/,/,.
COc1ccc(Nc2nc(NCc3ccco3)nc(N/N=C/c3ccccc3)n2)cc1,/,/,-7.6,-3.2
COc1cccc2[nH]c3c(N4CCCCC4)ncnc3c12,.,.,.,.
COC(=O)c1ccccc1NC(=O)CSc1nc(NC(=O)c2ccccc2)c2c(C)c(C)oc2n1,.,.,-4.9,.
O=C(CCCSc1nnnn1-c1cccc2ccccc12)c1ccc(F)cc1,/,/,-4.6,.

# High-throughput results from PubChem.
